Among the data in PubChem BioAssay (NCATS) are Potency values, retold here.

A short description of test [1]: qHTS of pediatric cancer cell lines to identify multiple opportunities for drug repurposing: Primary screen for NB-EBc1 cells (AID 1347095). The method, boiled down:
(§1)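 Readout: CellTiter-Glo luminescence, 48 h treatment. Controls DMSO (neutral) and bortezomib 2.3 µM final (positive). Potency and efficacy taken from primary-screen concentration-response curves.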
A general note: Quantitative high-throughput screening tests each substance at several concentrations.

Test [2] can be described thus: qHTS of pediatric cancer cell lines to identify multiple opportunities for drug repurposing: Primary screen for U-2 OS cells (AID 1347096). Further: nearly all actives have a fitted effect of over 50% in size. The procedure, abridged:
(§2)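 Cells (500-1,000/well) in growth media were settled 5 h at 37 degrees C, then given compounds for 48 h. Viability was read as CellTiter-Glo luminescence. Primary runs used MIPE at 11 points (0.78 nM-46 µM) and NPC at 8 points (0.59 nM-46 µM); follow-ups used 11 points.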

Test [3] is described as follows: qHTS of pediatric cancer cell lines to identify multiple opportunities for drug repurposing: Primary screen for Saos-2 cells (AID 1347097). Further: nearly all actives have a fitted effect of over 40% in size. The procedure, abridged:
as §1

Test [4] is described as follows: qHTS of pediatric cancer cell lines to identify multiple opportunities for drug repurposing: Primary screen for NB1643 cells (AID 1347099). Further: nearly all actives have a fitted effect of over 50% in size. The method, boiled down: as §1
Test [5] can be described thus: qHTS of pediatric cancer cell lines to identify multiple opportunities for drug repurposing: Primary screen for LAN-5 cells (AID 1347100). The procedure, abridged: as §2
Test [6] is described as follows: qHTS of pediatric cancer cell lines to identify multiple opportunities for drug repurposing: Primary screen for BT-12 cells (AID 1347101). Further: nearly all actives have a fitted effect of over 25% in size. The procedure, abridged: (§3)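 Cells (500-1,000/well) rested 5 h, then received compounds for 48 h; metabolically active cells were measured by CellTiter-Glo luminescence. Final concentrations spanned up to 46 µM (MIPE, 11-point) or 0.59 nM-46 µM (NPC, 8-point) in primary screens, 11-point in follow-ups.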

Test [7] is described as follows: qHTS of pediatric cancer cell lines to identify multiple opportunities for drug repurposing: Primary screen for OHS-50 cells (AID 1347103). Further: nearly all actives have a fitted effect of over 40% in size. The method, boiled down: as §3
Test [8] is described as follows: qHTS of pediatric cancer cell lines to identify multiple opportunities for drug repurposing: Primary screen for RD cells (AID 1347104). Further: nearly all actives have a fitted effect of over 55% in size. The method, boiled down:
as §1

The nature of test [9]: qHTS of pediatric cancer cell lines to identify multiple opportunities for drug repurposing: Primary screen for MG 63 (6-TG R) cells (AID 1347105). Further: nearly all actives have a fitted effect of over 50% in size. The procedure, abridged:
as §1

Test [10] is described as follows: qHTS of pediatric cancer cell lines to identify multiple opportunities for drug repurposing: Primary screen for control Hh wild type fibroblast cells (AID 1347106). Further: nearly all actives have a fitted effect of over 55% in size. The method, boiled down: as §2
Test [11] in a line: qHTS of pediatric cancer cell lines to identify multiple opportunities for drug repurposing: Primary screen for Rh41 cells (AID 1347108). Further: nearly all actives have a fitted effect of over 70% in size. The procedure, abridged: as §1
The nature of test [12]: qHTS of pediatric cancer cell lines to identify multiple opportunities for drug repurposing: Primary screen for Rh30 cells (AID 1347107). Further: nearly all actives have a fitted effect of over 75% in size. The method, boiled down:
as §2

Test [13] is described as follows: qHTS of pediatric cancer cell lines to identify multiple opportunities for drug repurposing: Primary screen for SK-N-SH cells (AID 1347098). Further: nearly all actives have a fitted effect of over 65% in size. The method, boiled down: as §3
Test [14] is described as follows: qHTS of pediatric cancer cell lines to identify multiple opportunities for drug repurposing: Primary screen for Rh18 cells (AID 1347102). Further: nearly all actives have a fitted effect of over 65% in size. The method, boiled down: as §2
A short description of test [15]: qHTS of pediatric cancer cell lines to identify multiple opportunities for drug repurposing: Confirmatory screen for NB1643 cells (AID 1347109). Further: nearly all actives have a fitted effect of over 45% in size. The method, boiled down: as §2
Test [16] can be described thus: qHTS of pediatric cancer cell lines to identify multiple opportunities for drug repurposing: Confirmatory screen for A673 cells (AID 1347110).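 Further: cells exposed to compound for 48 h before the viability read; nearly all actives have a fitted effect of over 65% in size.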 The procedure, abridged: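 qHTS titration format: primary MIPE 0.78 nM-46 µM (11 pts), NPC 0.59 nM-46 µM; confirmation 11 pts. 48 h, CTG luminescence.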
The nature of test [17]: qHTS of pediatric cancer cell lines to identify multiple opportunities for drug repurposing: Confirmatory screen for SK-N-MC cells (AID 1347111).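 Further: cells exposed to compound for 48 h before the readout; nearly all actives have a fitted effect of over 70% in size.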 The procedure, abridged: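 Metabolically active cells were quantified by ATP-dependent luminescence (CellTiter-Glo, 15 min at room temperature) following 48 h treatment. Cells had been plated at 500-1,000 per well and settled for 5 h beforehand.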

Test [18] can be described thus: qHTS of pediatric cancer cell lines to identify multiple opportunities for drug repurposing: Confirmatory screen for BT-12 cells (AID 1347112). Further: nearly all actives have a fitted effect of over 55% in size. The procedure, abridged:
as §2

The nature of test [19]: qHTS of pediatric cancer cell lines to identify multiple opportunities for drug repurposing: Confirmatory screen for LAN-5 cells (AID 1347113). Further: nearly all actives have a fitted effect of over 65% in size. The method, boiled down: as §2

Records with an inconclusive call do not appear. Calls of active or inactive are those of the source. The call rests on the fitted dose curve; in most records, active means well fitted curve in the direction sought with a large enough effect; inconclusive means small, poorly fitted or top-dose-only effect, or another doubt; inactive means no such curve, though single readings can be large; an effect the other way counts as inactive or inconclusive.
Potency means the concentration at half of the fitted maximal effect.

Turning to `COc1ccc(S(=O)(=O)Nc2cc(-c3c(O)ccc4ccccc34)c(O)c3ccccc23)cc1`, the Potency in test [1] was 8.33 µM (active); in test [3] it was 4.69 µM (active); in test [4], 18.7 µM (active); in test [5] it was 7.43 µM (active); in [6], 30.6 µM (active); in test [7] it was 10.9 µM (active). The figures for the Potency in test [8], in test [9] and in test [11] were 29.6 µM (active), 18.7 µM (active) and 18.7 µM (active), respectively. Also, the Potency entry in test [2] and in test [10] was “inactive” in each case.
In the case of `COc1ccc2cc([S+]([O-])Cc3ncc(C)c(OC)c3C)nc2c1`, the Potency entry in test [1], in test [2], in [3], in [4], in test [5] and in test [6] was “inactive” throughout. Further, the Potency result in [8], in test [9], in test [10], in test [12] and in [11] was “inactive” each time.
Regarding `Cc1cn([C@@H]2O[C@H](CO)[C@@H](O)[C@H]2F)c(=O)[nH]c1=O`, the Potency result in [1], in [2], in test [3], in test [13], in test [4] and in test [6] was “inactive” each time. In addition, the Potency entry in test [14], in test [7], in [8], in test [9], in test [10] and in test [12] was “inactive” each time. For the same compound, the Potency entry in test [11] is “inactive”.
For `CC(C)(O)Cn1c(NC(=O)c2ccc(-c3cn[nH]c3)s2)nc2cc(CN3CCOCC3)ccc21`, the Potency in test [1] was 0.743 µM (active); in [2] it was 1.87 µM (active); in test [3], 0.743 µM (active); in test [13] it was 1.71 µM (active); in test [4], 0.743 µM (active); in test [5], 0.332 µM (active). Moreover, the Potency in [7] was 1.22 µM (active); in test [8] it was 1.87 µM (active); in test [9], 3.72 µM (active); in test [10], 6.62 µM (active); in test [11] it was 1.18 µM (active); in [15] it was 0.329 µM (active). Besides, the Potency in test [16] was 1.17 µM (active); in test [17], 1.31 µM (active); in test [18], 1.04 µM (active); in [19] it was 1.04 µM (active).
For `C=CC(=O)Nc1ccc2ncnc(Nc3ccc(OCc4cccc(F)c4)c(Cl)c3)c2c1`, the Potency in [1] is 0.0526 µM (active); in [2] it was 5.9 µM (active); in test [3], 0.0296 µM (active); in test [4] it was 0.0743 µM (active); in test [5], 0.001 µM (active); in test [6] it was 0.0172 µM (active). In addition, the Potency in test [8] was 0.0296 µM (active); in [9], 0.296 µM (active); in test [11] it was 0.235 µM (active); in test [15], 14.7 µM (active); in test [16], 3.29 µM (active); in test [17] it was 7.37 µM (active). In addition, the Potency in [18] was 10.4 µM (active); in test [19], 20.8 µM (active). In test [10], the Potency result is “inactive”.
For `CCNC(=O)c1cc2c(-c3cc(OCCN4CCCC4)c(Cl)cc3Cl)nc(N)nc2s1`, the Potency is 0.935 µM (active) in test [1]; 3.72 µM (active) in test [3]; 2.64 µM (active) in test [4]; 1.48 µM (active) in test [5]; 4.69 µM (active) in [14]; 3.85 µM (active) in test [7]. Moreover, the Potency in test [8] is 1.48 µM (active); in [9] it was 14.8 µM (active). In addition, the Potency result in test [2], in test [6], in test [10] and in test [12] was “inactive” throughout.
Turning to `Oc1ccc([C@@H]2Oc3ccc(O)cc3[C@@H]3CCC[C@@H]32)cc1`, the Potency in test [1] was 7.43 µM (active); in [3], 6.62 µM (active); in test [13] it was 24.1 µM (active); in test [4] it was 16.6 µM (active); in test [5], 10.5 µM (active); in test [6] it was 24.3 µM (active). The Potency in test [7] was 24.3 µM (active); in test [8] it was 16.6 µM (active); in [11], 18.7 µM (active). Besides, the Potency entry in test [2] is “inactive”.
On to `Cc1cc(Nc2ncc3c(n2)N(C)C(=O)N(c2cc(NC(=O)c4cccc(C(F)(F)F)c4)ccc2C)C3)n(C)n1`, for which the Potency was 0.743 µM (active) in [1]; 0.935 µM (active) in test [2]; 0.372 µM (active) in test [3]; 0.607 µM (active) in [13]; 0.209 µM (active) in [4]; 0.935 µM (active) in test [5]. The Potency in [14] was 0.59 µM (active); in test [7], 0.217 µM (active); in test [8], 0.418 µM (active); in [9], 0.59 µM (active); in test [10] it was 0.743 µM (active); in test [11], 0.743 µM (active). The Potency in test [16] is 0.414 µM (active); in [17], 0.369 µM (active); in [19], 0.465 µM (active).
On to `C[C@@H]1C(=O)O[C@H]2CC34[C@H]5C[C@@H](C(C)(C)C)C36[C@H](OC(=O)[C@@H]6O)O[C@@]4(C(=O)O5)[C@]21O` (stereo not given in full), for which the Potency result in test [1], in [2], in [14], in test [7], in test [8] and in test [9] was “inactive” throughout. Also, the Potency entry in test [10] and in [11] was “inactive” each time. Moreover, in test [5], the Potency was 13.2 µM (active).
For the compound `c1ccc2c(Oc3nc(Nc4ccc(N5CCOCC5)cc4)c4ncn(C5CCCCC5)c4n3)cccc2c1`, the Potency result in [2], in test [3], in test [13], in test [4], in test [5] and in test [14] was “inactive” in each case. The Potency entry in test [8], in test [9], in test [10] and in test [11] was “inactive” in each case.
On to `CC(=O)O[C@@]12CO[C@H]1C[C@H](O)[C@@]1(C)C(=O)[C@H](O)C3=C(C)[C@@H](OC(=O)C(O)[C@@H](NC(=O)OC(C)(C)C)c4ccccc4)C[C@@](O)([C@@H](OC(=O)c4ccccc4)[C@@H]21)C3(C)C` (stereo not given in full), for which the Potency result in test [2], in test [13], in test [9], in test [10] and in [19] was “inactive” in each case. Moreover, the Potency in [7] was 0.001 µM (active); in test [16] it was 0.0052 µM (active); in [17], 0.0066 µM (active).
On to `c1ccc(CNc2nc(NCc3ccccc3)c3ccccc3n2)cc1`, for which the Potency in test [1] is 23.5 µM (active); in test [3] it was 18.7 µM (active); in test [13], 6.81 µM (active); in test [4] it was 18.7 µM (active); in test [5] it was 20.9 µM (active); in test [6] it was 24.3 µM (active). Moreover, the Potency in test [7] was 30.6 µM (active); in test [12], 23.5 µM (active); in test [11], 18.7 µM (active).
Turning to `CCN(CC)CCCCNc1ncc2c(n1)N(C)C(=O)N(c1c(Cl)c(OC)cc(OC)c1Cl)C2`, the Potency result in [2], in test [3] and in test [9] was “inactive” each time. Further, the Potency in [13] was 6.81 µM (active); in test [4] it was 16.6 µM (active); in test [5], 20.9 µM (active); in [6] it was 17.2 µM (active); in test [14], 11.8 µM (active); in test [7] it was 19.3 µM (active). Moreover, the Potency in test [8] and in test [11] was 18.7 µM (active) throughout.
`C[C@H](NC(=O)[C@@H](O)c1cc(F)cc(F)c1)C(=O)N[C@@H]1C(=O)N(C)c2ccccc2-c2ccccc21`: the Potency entry in [2], in test [5], in test [6], in test [14] and in test [10] was “inactive” each time.
